# Shown are actives, neighbours in structure and some others; about 22% of the full set was active somewhere.
# Pf growth 96h = P. falciparum growth inhibition at 96 hours. P. falciparum luciferase reporter growth, 96 h. Potency, µM (top dose mostly 28.7 µM), for inactives: top-dose activity change, negative = inhibition, actives largely listed as inhibitors. actives 6.9% (n = 320,000). AID 504834; further: potency means the concentration at half of the fitted maximal effect; on the % scale 0 is the no-effect control and ±100 the full control effect
#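 Delayed-death screen, second-generation endpoint: infected erythrocytes, 2% hematocrit, 0.05% parasitemia final; 96 hours at 37 C, 5% CO2; luciferase detection reagent; luminescence decrease equals reduced growth.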
# Pf growth 48h = P. falciparum growth inhibition at 48 hours (one generation); AID 504832; P. falciparum luciferase growth in erythrocytes, 48 h; actives 5.9% (n = 310,000); Potency, µM (doses to about 28.7 µM), for inactives: top-dose activity change, negative = inhibition, most hits filed as inhibitors; further: potency means the concentration at half of the fitted maximal effect; on the % scale 0 is the no-effect control and ±100 the full control effect
#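 First compound was added to culture medium, then infected red cells at 0.1% parasitemia and 2% hematocrit (final). After incubation at 37 C under 5% CO2, luciferase detection reagent was dispensed and light output recorded.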
# Cycloheximide cs = counter-screen hit for Shiga toxin inhibitors, cycloheximide | max response, % | cell reporter, cycloheximide protein synthesis inhibition counterscreen | AID 2314 | actives 12% (n = 300,000); in the data active means max response mostly above about 13%, no sharp cut-off; inactive means mostly below about 14%; further: read at 38.3 µM for the half of the compounds with a filed dose; 0% is about no effect
# Shiga toxin inh = Shiga toxin inhibition. AID 2315. inhibition, % at 38.7 µM. Vero cells, Shiga toxin protein synthesis inhibition reporter. actives 9.2% (n = 290,000); in the data active means inhibition mostly above about 28%, no sharp cut-off; inactive means mostly below about 43%; further: 0% is about no effect
# LmPK inh = inhibitors of Leishmania mexicana pyruvate kinase; purified LmPK, Kinase-Glo ATP luminescence, 1 h; Q27686; actives 0.37% (n = 290,000); Potency, µM (highest dose often 57.5 µM), for the others: top-dose activity change, negative = inhibition, usual class: inhibitors; further: potency means the concentration at half of the fitted maximal effect; on the % scale 0 is the no-effect control and ±100 the full control effect
# Target sequence (Q27686 whole entry, looked up): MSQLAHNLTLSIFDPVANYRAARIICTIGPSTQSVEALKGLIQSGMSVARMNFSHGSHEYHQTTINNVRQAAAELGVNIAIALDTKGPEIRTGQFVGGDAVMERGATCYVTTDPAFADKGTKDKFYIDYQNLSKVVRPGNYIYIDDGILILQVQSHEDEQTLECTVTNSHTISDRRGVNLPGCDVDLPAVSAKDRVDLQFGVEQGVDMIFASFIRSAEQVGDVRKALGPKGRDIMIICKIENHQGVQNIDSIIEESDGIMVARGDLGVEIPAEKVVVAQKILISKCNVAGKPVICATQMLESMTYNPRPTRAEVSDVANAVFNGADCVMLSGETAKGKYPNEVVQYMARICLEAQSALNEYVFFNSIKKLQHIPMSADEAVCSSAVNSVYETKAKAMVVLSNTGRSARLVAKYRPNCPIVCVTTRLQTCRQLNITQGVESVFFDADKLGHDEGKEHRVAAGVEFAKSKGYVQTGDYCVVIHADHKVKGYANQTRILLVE
#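 Purified LmPK (0.1 nM) with 0.5 mM PEP and 0.1 mM ADP in imidazole buffer pH 7.2 with MgCl2/KCl, 1 h at room temperature. ATP formed was read by luciferase luminescence and normalized to no-enzyme and uninhibited controls.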
# Numbers without * were called inactive; u = inconclusive; x = no result shown. Unless noted, the call rests on the fitted dose curve; in most records, active means well fitted inhibition curve with a large enough effect; inconclusive means small, poorly fitted or top-dose-only effect, or another doubt; inactive means no such curve, though single readings can be large or run the other way.
SMILES,Pf growth 96h,Pf growth 48h,Cycloheximide cs,Shiga toxin inh,LmPK inh
CC(C)CC1C2C(=O)N(c3ccccc3)C(=O)C2ON1c1ccccc1 (stereo not given),7.4%,-3.9%,-0.8,9.1,1.8%
COC(=O)[C@@H]1C[C@@]2(O)[C@@H](O)[C@@H](O)[C@@H](O)C[C@H]2N1CC1CCCCC1,64.4%,53.1%,4.0,-8.9,3.3%
CCOc1ccccc1CNC(=O)c1ccc(NC(=O)C2=CSCCO2)cc1,u,-20.2%,18.1*,28.2,0.9%
Cc1ccc(C(=O)c2c3ccc([N+](=O)[O-])cc3[n+]([O-])n2CCCN)cc1,u,-93.8%,x,x,x
Cc1ncc(CO)c2c1Oc1nc(-c3ccccc3)nc(SCC(=O)Nc3cccc(O)c3)c1C2,-3.1%,9.28µM*,1.0,5.2,8.1%
COc1ccccc1C1(CCNC(C)c2cccs2)CCOC(C(C)C)C1 (stereo not given),8.28µM*,8.28µM*,-1.1,1.4,2.7%
Cn1cccc1C(=O)OCc1cc(-c2ccco2)on1,155.9%,278.7%,x,x,x
Cc1ccc(C(=O)N[C@@H](C)CN2C3=NC[C@@H](Cc4ccccc4)N3C[C@H]2Cc2ccc(O)cc2)cc1Br,2.94µM*,5.22µM*,-1.6,-5.3,-1.8%
Cn1c(=O)c2c(nc(SCCN3CCCCC3)n2Cc2ccccc2)n(C)c1=O,2.33µM*,u,-1.2,-14.9,-0.5%
O=S1(=O)NC(=NCC(c2ccco2)N2CCCCC2)c2ccccc21 (stereo not given),13.1µM*,u,-0.8,3.9,4.9%
COc1ccc(C2C(C(=O)O)CCC(=O)N2c2ccc(C)cc2)cc1OC (stereo not given),36.4%,-0.3%,-1.5,1.0,0.0%
Cc1ccc(S(=O)(=O)NCCCNS(=O)(=O)c2ccccc2[N+](=O)[O-])cc1,-1.0%,-17.6%,0.7,x,-4.6%
CN(C)c1cccc(C(=O)OCC(=O)N2CCc3ccccc3C2)c1,52.4%,-4.7%,20.4,59.6,0.3%
COc1ccc(NC(=O)Nc2ccc(C(C)C)cc2)cc1,47.6%,26.7%,18.7*,58.0*,-0.4%
O=C(Nc1cccc(Cl)c1)NC1CC2CCC1C2 (stereo not given),-19.0%,3.4%,23.4*,x,8.0%
Cc1ccc(C(=O)Nc2nc(-c3ccc(F)cc3)cs2)o1,0.0%,-11.6%,41.8*,91.7*,-3.3%
COC(=O)Cn1c(=NC(=O)c2nc3ccccc3s2)sc2cc(S(C)(=O)=O)ccc21,87.0%,44.5%,16.6*,14.7,-0.8%
COc1ccc(CS(=O)(=O)CC2(O)CCN(C(=O)c3cccc(C(F)(F)F)c3)CC2)cc1,3.0%,14.7µM*,1.4,-8.1,-2.1%
COc1ccc(-c2nc(CS(=O)CC(=O)NCc3ccc(Cl)cc3)c(C)o2)cc1OC (stereo not given),u,-16.0%,0.7,-8.8,7.7%
COc1ccc(NC(=O)CC(C)(C)C)c([N+](=O)[O-])c1,u,8.3%,-3.5,9.6,-1.9%
COC(=O)C1=C(C)N(c2ccc(C)c(C)c2)/C(=C/c2ccco2)C1=O,0.0%,6.0%,17.4,56.8,8.8%
CC1=NN(c2ccc(C(=O)O)cc2)C(=O)/C1=C\c1ccc(OC(=O)c2cccs2)cc1,5.2%,92.4%,16.4*,38.9,-11.6%
O=C(CCn1cccc1)N1CCc2ccccc21,87.0%,16.3%,53.2*,16.7,-3.0%
CS(=O)(=O)c1ccc(Cl)c(NC(=O)COC(=O)CCCN2C(=O)c3cccc4cccc(c34)C2=O)c1,18.5%,-16.8%,x,x,x
CCCn1c2ccc(C)cc2c2nnc(SCCN3CCCCC3)nc21,9.28µM*,u,-4.9,-11.1,-1.8%
SMILES,Pf growth 96h,Pf growth 48h,Cycloheximide cs,Shiga toxin inh,LmPK inh
Cc1ccc(NC(=O)C2CCCN(C(=O)c3ccc(Cl)cc3)C2)cc1C (stereo not given),68.7%,106.3%,40.1*,72.4*,7.6%
COc1cc(C(=O)OCCN2CCCCC2)ccc1O,-35.4%,-3.0%,3.1,-7.1,2.0%
Cc1cc(C(=O)COC(=O)c2ccc3c(c2)NC(=O)CS3)c(C)n1CC1CCCO1 (stereo not given),0.0%,-7.0%,37.9*,55.9*,1.2%
Cc1csc(NC(=O)CSc2ccc([N+](=O)[O-])cn2)n1,11.7µM*,-33.4%,10.4,24.0,-2.7%
Cc1ccc(CN2C(=O)c3ccccc3Sc3ccc(C(=O)NCCCN4CCOCC4)cc32)cc1,43.9%,11.7µM*,1.9,-17.1,0.8%
CCCc1cc(N2CCOCC2)n2ncc(-c3ccccc3)c2n1,37.8%,29.0%,38.6*,57.8*,2.3%
CCOC(=O)N1N=C(CC)CC1(O)C(F)(F)F (stereo not given),-6.7%,13.2%,-2.0,11.7,5.1%
NC1=NC2C(N=C(Br)N2[C@@H]2O[C@H]3COP(=O)(O)O[C@@H]3[C@@H]2O)C(=O)N1 (stereo not given in full),x,x,7.9,-5.8,x
CC(=O)c1ccc(OCc2cc(C(=O)NC(C)Cc3ccccn3)no2)cc1 (stereo not given),26.6%,-3.1%,1.0,-3.5,6.5%
O=c1[nH]c(COc2ccccc2)nc2ccccc12,127.5%,x,24.9*,48.7*,-9.5%
COc1c(O)ccc(/C=N/NC(=O)c2ccc3c(c2)OCCO3)c1[N+](=O)[O-],147.3%,197.6%,21.3*,51.9*,0.8%
Cc1cc(CNC(=O)CC2C(=O)NCCN2Cc2ccccc2)nn1C (stereo not given),u,-8.8%,3.6,-1.5,-6.9%
C=C[C@H](CC(C)C)N(Cc1ccccc1)S(=O)(=O)N(Cc1ccc(OC)cc1)[C@H](C=C)CC(C)C,u,5.22µM*,x,x,x
COc1ccc(C(CNC(=O)c2cccc(N(C)C)c2)N2CCCC2)cc1 (stereo not given),u,10.4µM*,0.7,15.5,4.1%
COCCn1c(SCc2ccccc2Cl)nc2c1c(=O)[nH]c(=O)n2C,15.0%,-17.4%,-2.1,-11.1,-6.7%
O=C(Nc1nnc(S(=O)(=O)N2CCOCC2)s1)c1cccc(F)c1,100.1%,61.1%,20.5*,30.9*,2.8%
CCC(C)c1ccc(NC(=O)C/C(C)=N/NC(=O)c2cnccn2)cc1 (stereo not given),u,-10.2%,24.3*,48.1*,-0.3%
CC(NC(=O)Nc1nnc(C(F)(F)F)s1)N1C(=O)C2C3C=CC(C3)C2C1=O (stereo not given),0.0%,10.4%,-3.1,-4.8,-3.5%
COC(=O)[C@H](C)NC(=O)Nc1ccccc1C(F)(F)F,2.2%,20.5%,-4.6,-16.1,-7.2%
COC(=O)c1c(C)[nH]c(C(=O)CSc2ncnc3sc(-c4ccccc4)cc23)c1C,0.0%,6.7%,-2.9,-5.7,1.9%
CC(C)CC(=O)NNC(=O)c1ccc(Cl)cc1,2.4%,7.5%,9.6,8.7,6.1%
COc1ccc(O)c(C2NC(CC(C)C)(C(=O)O)C3C(=O)N(Cc4ccccc4)C(=O)C23)c1 (stereo not given),88.5%,23.5%,8.5*,-7.1,0.8%
CC(=O)c1cccc(NCC(=O)Nc2cc(S(=O)(=O)N3CCCCC3)ccc2C)c1,10.4µM*,u,-2.4,-5.9,1.5%

# Bioassay records deposited in PubChem by National Center for Advancing Translational Sciences (NCATS).
